A selection: hits, their analogues and other compounds. The true share with any hit is near 12%.
AmpC detergent: qHTS Inhibitors of AmpC Beta-Lactamase (assay with detergent). AmpC hydrolysis of nitrocefin, absorbance 480 nm, 0.01% Triton. P00811. Potency, µM (doses to about 114 µM), actives largely listed as inhibitors. 370,000 tested, 0.041% active. AID 485294, 2010; note: nearly all actives have a fitted effect of over 25% in size
Target sequence (P00811 whole entry, looked up): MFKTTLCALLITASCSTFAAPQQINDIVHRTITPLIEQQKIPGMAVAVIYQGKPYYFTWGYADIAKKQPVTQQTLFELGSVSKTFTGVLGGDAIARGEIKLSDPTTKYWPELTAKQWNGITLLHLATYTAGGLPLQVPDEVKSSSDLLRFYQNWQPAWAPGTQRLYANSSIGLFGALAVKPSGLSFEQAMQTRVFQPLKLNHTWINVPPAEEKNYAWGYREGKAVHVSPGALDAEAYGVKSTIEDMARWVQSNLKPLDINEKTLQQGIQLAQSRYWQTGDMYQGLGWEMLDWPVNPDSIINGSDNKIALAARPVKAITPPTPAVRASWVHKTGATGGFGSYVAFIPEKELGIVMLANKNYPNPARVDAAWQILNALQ
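20 mM phosphate pH 7.0 + 0.01% (detergent screen) or 0.0001% Triton X-100; 5.3 nM AmpC reagent; cpd preinc 15 min RT; nitrocefin (800 uM stock) to start; A480 q20 s × 4 min; Activity was normalised to no-enzyme and no-compound control wells.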
AmpC no deterg: qHTS Inhibitors of AmpC Beta-Lactamase (assay without detergent); Potency, µM (top dose mostly 57.1 µM), hits mostly inhibitors; 330,000 tested, 0.52% active; P00811; AmpC nitrocefin hydrolysis, absorbance 480 nm, 0.0001% Triton; note: nearly all actives have a fitted effect of over 20% in size
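AmpC (5.3 nM in the dispensed reagent) in 20 mM phosphate pH 7.0 with 0.01% (detergent screen) or 0.0001% Triton X-100 was preincubated with compounds for 15 min at room temperature. Nitrocefin was then added from an 800 uM solution, and hydrolysis was followed at 480 nm.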
Pf growth 48h: Primary qHTS for delayed death inhibitors of the malarial parasite plastid, 48 hour incubation; 310,000 tested, 5.9% active; P. falciparum luciferase growth in erythrocytes, 48 h; Potency, µM (top dose mostly 28.7 µM), actives largely listed as inhibitors
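In quantitative HTS format, infected erythrocytes bearing luciferase-reporter parasites were treated for a single generation at 37 C. Luminescence after adding detection reagent served as the growth measure.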
Pf growth 96h: Primary qHTS for delayed death inhibitors of the malarial parasite plastid, 96 hour incubation; 320,000 tested, 6.9% active; Potency, µM (series often up to 28.7 µM), most hits filed as inhibitors; P. falciparum luciferase reporter growth, 96 h; AID 504834, 2011
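Plates of compound plus infected erythrocytes (2% hematocrit, 0.05% parasitemia final) incubate 96 hours, 37 C, 5% CO2. Detection reagent added; reduced luminescence from the parasites' luciferase reporter flags inhibition.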
Sm TGR block: qHTS Assay for the Inhibitors of Schistosoma Mansoni Peroxiredoxins; purified TGR, DTNB reduction, TNB absorbance 405 nm; 360,000 tested, 3% active; Schistosoma mansoni thioredoxin glutathione reductase (TGR), Q962Y6; AID 485364, 2010; Potency, µM (series often up to 114 µM), actives largely listed as inhibitors; note: nearly all actives have a fitted effect of over 60% in size
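Kinetic colorimetric format: TGR-catalysed, NADPH-driven DTNB reduction monitored via TNB absorbance. Enzyme dispensed at 20 nM; compound exposure 15 min at room temperature before reaction start.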
SARS PLP yeast: qHTS of Yeast-based Assay for SARS-CoV PLP. Potency, µM (series often up to 32.9 µM), actives largely listed as activators. S. cerevisiae expressing SARS-CoV PLpro, growth rescue. 330,000 tested, 0.19% active; calls by dose curve; note: nearly all actives have a fitted effect of over 55% in size
Each line names hits and unclear results; the compound was inactive in the other large screens; ! = not confirmed by another sample. Unless noted, calls come from the whole dose curve; as a rule, active = well fitted curve in the direction sought with a large enough effect; inconclusive = small, poorly fitted or top-dose-only effect, or another doubt; inactive = no such curve, though single readings can be large; an effect the other way counts as inactive or inconclusive.

NS(=O)(=O)c1ccc(NC2=CC(=O)C(=O)c3ccccc32)cc1	AmpC detergent inconclusive, Pf growth 48h inconclusive, Pf growth 96h 10µM (no result: SARS PLP yeast)
CC(OC(=O)c1cccc(S(=O)(=O)N2CCN(C)CC2)c1)C(=O)Nc1ccc(C(N)=O)cc1 (centres undefined)	none
CCCN1C(=O)S/C(=C/c2ccc(N3CCOCC3)o2)C1=O	Sm TGR block 1.4µM
CCCCCCCC(=O)N1CCN(c2cc3c(cc2F)c(=O)c(C(=O)O)cn3CC)CC1	Pf growth 48h inconclusive, Pf growth 96h inconclusive
CCCc1cc(=O)oc2c3c(cc(OCC(=O)NCc4ccncc4)c12)OC(C)(C)CC3	Pf growth 96h inconclusive
N#Cc1ccc(C(=O)OCCCc2cc3ccccc3c(=O)o2)cc1	Sm TGR block 50µM
O=C(Nc1cccc2ccccc12)c1ccc(Cn2cc(Cl)cn2)cc1	AmpC detergent inconclusive, Pf growth 48h inconclusive, Pf growth 96h 13µM
COc1ccc(CN2CC[C@H]3C=CCc4cccc(c43)C2)cc1	Pf growth 48h 3.7µM, Pf growth 96h inconclusive, Sm TGR block 28µM
Cn1c(SCc2ccccc2)nnc1-c1c[nH]c2ccccc12	AmpC detergent inconclusive, AmpC no deterg 25µM
CC(=O)Nc1cccc(NC(=O)CSc2ccc(-c3cccnc3)nn2)c1	Pf growth 48h inconclusive
O=C1CNC(=S)N1CCOc1ccccc1	none
CCOC(=O)C1CCN(c2cc3c(cc2NC(=O)c2ccc(F)cc2)n(C)c(=O)n3C)CC1	Pf growth 48h 12µM
Cn1c2c(c(=O)[nH]c1=O)C(c1ccc(O)cc1)C1=C(N2)c2ccccc2C1=O (centres undefined)	AmpC no deterg 18µM
COc1cc(CNC(C)(C)CO)cc(Br)c1OCc1ccc(Cl)cc1Cl	Pf growth 48h 12µM, Pf growth 96h 13µM
COc1cccc(N2C(=O)C3ON(c4ccccc4)C(c4cccs4)C3C2=O)c1 (centres undefined)	none (no result: Pf growth 48h)
Cc1ccc(OCCC(=O)N(Cc2ccccc2)c2c(N)n(Cc3ccccc3)c(=O)[nH]c2=O)cc1	AmpC detergent inconclusive, Pf growth 48h inconclusive
CC(C)c1ccc(C(=O)Nc2ccc(-c3nc4ccccc4s3)c(Cl)c2)cc1	none (no result: AmpC no deterg, Pf growth 48h, Pf growth 96h, SARS PLP yeast)
CCc1ccc(NC(=O)CCCc2nnc3n(C(C)CC)c(=O)c4sccc4n23)cc1 (centres undefined)	none (no result: AmpC no deterg, Pf growth 48h, Pf growth 96h, SARS PLP yeast)
CCOc1ccc(-c2nc(CSCC(=O)NCCc3ccc(OCC)c(OCC)c3)c(C)o2)cc1	none (no result: AmpC no deterg, Pf growth 48h, Pf growth 96h, SARS PLP yeast)
O=C(OCCCc1cc2ccccc2c(=O)o1)c1ccccc1C(F)(F)F	Sm TGR block 11µM
Clc1cccc(Cl)c1CON/C=N/c1ncnc2sccc12	AmpC no deterg 1.1µM, Pf growth 48h inconclusive, Pf growth 96h inconclusive
Cc1ccc(SCC(=O)NNC(=O)c2ccccc2)c(C)c1	none
CCc1ccc(N2CC(C)Cn3c2nc2c3c(=O)n(CC(=O)O)c(=O)n2C)cc1 (centres undefined)	none (no result: AmpC no deterg, Pf growth 48h, Pf growth 96h, SARS PLP yeast)
CCOc1ccc(-c2cc(C(=O)NCc3ccc(OC)cc3)c3c(-c4ccc(F)cc4)[nH]nc3n2)cc1	none (no result: AmpC no deterg, Pf growth 48h, Pf growth 96h, SARS PLP yeast)
CN(Cc1ccco1)S(=O)(=O)c1nnc(NC(=O)c2ccccc2Cl)s1	Sm TGR block 11µM!
C[C@H](CO)N1C[C@H](C)[C@@H](CN(C)S(=O)(=O)c2cccs2)Oc2c(NC(=O)C3CC3)cccc2C1=O	none (no result: AmpC detergent, Pf growth 48h, Pf growth 96h, Sm TGR block)
Oc1cc(Nc2ccncc2)cc2cccnc12	Pf growth 48h 11.7µM, Pf growth 96h inconclusive
Cc1ccc(C(=O)OCc2cn(-c3ccccc3)nn2)cc1	AmpC detergent inconclusive, Pf growth 48h 13.1µM, Pf growth 96h inconclusive
Cc1ccc(C)c(-c2[nH]c3c(c2-c2c(-n4cccc4)n(C)c(=O)[nH]c2=O)c(=O)[nH]c(=O)n3C)c1	none (no result: AmpC no deterg, Pf growth 48h, Pf growth 96h, SARS PLP yeast)
Cc1cc(C)nc(Nc2ncc(O)n2-c2ccccc2)n1	Pf growth 96h inconclusive
Cc1ccc(C)c(NC(=O)C(Sc2nc3ccccc3c(=O)n2CC(C)C)c2ccccc2)c1 (centres undefined)	AmpC detergent inconclusive, Pf growth 48h 3.7µM, Pf growth 96h 2.6µM
CCCCCCCCC(=O)N1CCN(c2cc3c(cc2F)c(=O)c(C(=O)O)cn3CC)CC1	Pf growth 48h inconclusive, Pf growth 96h inconclusive
Cc1ccccc1C(=O)Nc1nnc(S(=O)(=O)N(C)Cc2ccccc2)s1	none (no result: AmpC no deterg, Pf growth 48h, Pf growth 96h, SARS PLP yeast)
O=C(CCNC(=O)c1ccccc1)N=Nc1c(O)[nH]c2ccccc12	none
Nc1nc2c(c(=O)[nH]1)C(c1ccccc1)C1=C(N2)c2ccccc2C1=O (centres undefined)	Pf growth 48h 9.3µM, Pf growth 96h 10µM
O=C(NCc1ccc2c(c1)OCO2)c1nn2cccnc2c1Cl	Pf growth 48h inconclusive (no result: AmpC no deterg, Pf growth 96h, SARS PLP yeast)
CCOC(=O)c1ccc(NC(=O)CC2Nc3cc(C)c(C)cc3NC2=O)cc1 (centres undefined)	none (no result: AmpC no deterg, Pf growth 48h, Pf growth 96h, SARS PLP yeast)
CCc1ccc(NC(=O)C(CC)n2c(=O)c(-c3ccccc3NC(C)=O)nc3ccccc32)cc1 (centres undefined)	none (no result: AmpC no deterg, Pf growth 48h, Pf growth 96h, SARS PLP yeast)
O=C(Cc1c[nH]c2ccccc12)N1CCc2ccccc21	AmpC detergent inconclusive, AmpC no deterg inconclusive, Pf growth 96h 10µM
CC(C)CCNC(=O)NC(=O)COC(=O)c1cc(S(=O)(=O)N2CCOCC2)ccc1N1CCCCC1	Pf growth 48h 9.3µM (no result: Pf growth 96h)
CCC(C)Sc1cccc(-c2nc3ccc(Cl)cn3c2NCc2ccccc2)c1 (centres undefined)	Pf growth 48h 9.3µM, Pf growth 96h 10µM
